# Columns and labels:
# Assay in all cases: PBM; 200 nM protein, PBS
# Settings in all cases: dsDNA, one strand shown
# CRX [1] = molecular target: CRX (Homo sapiens, UniProt O43186 26-111)
# CRX [2] = molecular target: CRX (Homo sapiens, UniProt O43186 26-111, E42D)
# PITX2 = PITX2 (Homo sapiens, UniProt Q99697 72-157)
# CRX [3] = molecular target: CRX (Homo sapiens, UniProt O43186 26-111, R41L)
# VAX1 [4] = molecular target: VAX1 (Homo sapiens, UniProt Q5SQQ9 86-172)
# VAX1 [5] = molecular target: VAX1 (Homo sapiens, UniProt Q5SQQ9 86-172, T142I)
# VAX1 [6] = molecular target: VAX1 (Homo sapiens, UniProt Q5SQQ9 86-172, K157R)
# Sequence of VAX1 (Homo sapiens, UniProt Q5SQQ9 86-172, K157R) (Q5SQQ9 86-172 K157R): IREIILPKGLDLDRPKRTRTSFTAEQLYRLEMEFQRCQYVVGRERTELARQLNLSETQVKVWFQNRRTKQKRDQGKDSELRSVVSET
# Sequence of CRX (Homo sapiens, UniProt O43186 26-111, E42D) (O43186 26-111 E42D): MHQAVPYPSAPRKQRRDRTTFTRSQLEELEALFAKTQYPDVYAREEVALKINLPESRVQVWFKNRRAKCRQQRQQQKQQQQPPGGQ
# Sequence of CRX (Homo sapiens, UniProt O43186 26-111, R41L) (O43186 26-111 R41L): as the sequence (O43186 26-111 E42D) above, with R16L, D17E counted along it
# Sequence of CRX (Homo sapiens, UniProt O43186 26-111) (O43186 26-111): as the sequence (O43186 26-111 E42D) above, with D17E counted along it
# Sequence of VAX1 (Homo sapiens, UniProt Q5SQQ9 86-172) (Q5SQQ9 86-172): as the sequence (Q5SQQ9 86-172 K157R) above, with R72K counted along it
# Sequence of VAX1 (Homo sapiens, UniProt Q5SQQ9 86-172, T142I) (Q5SQQ9 86-172 T142I): as the sequence (Q5SQQ9 86-172 K157R) above, with T57I, R72K counted along it
Sequence,binding signal (CRX [1]),binding signal (CRX [2]),binding signal (PITX2),binding signal (CRX [3]),binding signal (VAX1 [4]),binding signal (VAX1 [5]),binding signal (VAX1 [6])
TAATCCGA,"13.6 upbm affinity estimate (log intensity, higher = more binding, comparable within an allelic series)","13.6 upbm affinity estimate (log intensity, higher = more binding, comparable within an allelic series)","13.1 upbm affinity estimate (log intensity, higher = more binding, comparable within an allelic series)","13.5 upbm affinity estimate (log intensity, higher = more binding, comparable within an allelic series)",–,–,–
GGGATTAC,"13.2 upbm affinity estimate (log intensity, higher = more binding, comparable within an allelic series)","13.2 upbm affinity estimate (log intensity, higher = more binding, comparable within an allelic series)","13.1 upbm affinity estimate (log intensity, higher = more binding, comparable within an allelic series)","13.2 upbm affinity estimate (log intensity, higher = more binding, comparable within an allelic series)",–,–,–
ACCTCCCA,"8.37 upbm affinity estimate (log intensity, higher = more binding, comparable within an allelic series)","8.4 upbm affinity estimate (log intensity, higher = more binding, comparable within an allelic series)","8.05 upbm affinity estimate (log intensity, higher = more binding, comparable within an allelic series)","8.28 upbm affinity estimate (log intensity, higher = more binding, comparable within an allelic series)",–,–,–
GAGATTAA,"13.1 upbm affinity estimate (log intensity, higher = more binding, comparable within an allelic series)","13.1 upbm affinity estimate (log intensity, higher = more binding, comparable within an allelic series)","12.8 upbm affinity estimate (log intensity, higher = more binding, comparable within an allelic series)","12.8 upbm affinity estimate (log intensity, higher = more binding, comparable within an allelic series)",–,–,–
AGGGATTA,"13.6 upbm affinity estimate (log intensity, higher = more binding, comparable within an allelic series)","13.7 upbm affinity estimate (log intensity, higher = more binding, comparable within an allelic series)","13.5 upbm affinity estimate (log intensity, higher = more binding, comparable within an allelic series)","13.7 upbm affinity estimate (log intensity, higher = more binding, comparable within an allelic series)",–,–,–
GGATTAAC,"13.6 upbm affinity estimate (log intensity, higher = more binding, comparable within an allelic series)","13.6 upbm affinity estimate (log intensity, higher = more binding, comparable within an allelic series)","13.3 upbm affinity estimate (log intensity, higher = more binding, comparable within an allelic series)","13.5 upbm affinity estimate (log intensity, higher = more binding, comparable within an allelic series)",–,–,–
CCGGATTA,"13.5 upbm affinity estimate (log intensity, higher = more binding, comparable within an allelic series)","13.6 upbm affinity estimate (log intensity, higher = more binding, comparable within an allelic series)","13.1 upbm affinity estimate (log intensity, higher = more binding, comparable within an allelic series)","13.5 upbm affinity estimate (log intensity, higher = more binding, comparable within an allelic series)",–,–,–
TAATCCCA,"13.4 upbm affinity estimate (log intensity, higher = more binding, comparable within an allelic series)","13.4 upbm affinity estimate (log intensity, higher = more binding, comparable within an allelic series)","13.4 upbm affinity estimate (log intensity, higher = more binding, comparable within an allelic series)","13.3 upbm affinity estimate (log intensity, higher = more binding, comparable within an allelic series)",–,–,–
GTTGGCCA,"8.35 upbm affinity estimate (log intensity, higher = more binding, comparable within an allelic series)","8.33 upbm affinity estimate (log intensity, higher = more binding, comparable within an allelic series)","8.06 upbm affinity estimate (log intensity, higher = more binding, comparable within an allelic series)","8.24 upbm affinity estimate (log intensity, higher = more binding, comparable within an allelic series)",–,–,–
GCGGATTA,"13.6 upbm affinity estimate (log intensity, higher = more binding, comparable within an allelic series)","13.7 upbm affinity estimate (log intensity, higher = more binding, comparable within an allelic series)","13.3 upbm affinity estimate (log intensity, higher = more binding, comparable within an allelic series)","13.6 upbm affinity estimate (log intensity, higher = more binding, comparable within an allelic series)",–,–,–
AGGATTAC,"13.1 upbm affinity estimate (log intensity, higher = more binding, comparable within an allelic series)","13 upbm affinity estimate (log intensity, higher = more binding, comparable within an allelic series)","12.9 upbm affinity estimate (log intensity, higher = more binding, comparable within an allelic series)","13 upbm affinity estimate (log intensity, higher = more binding, comparable within an allelic series)",–,–,–
GCTAATCC,"13.4 upbm affinity estimate (log intensity, higher = more binding, comparable within an allelic series)","13.5 upbm affinity estimate (log intensity, higher = more binding, comparable within an allelic series)","13.3 upbm affinity estimate (log intensity, higher = more binding, comparable within an allelic series)","13.4 upbm affinity estimate (log intensity, higher = more binding, comparable within an allelic series)",–,–,–
AGAGATTA,"13.1 upbm affinity estimate (log intensity, higher = more binding, comparable within an allelic series)","13.1 upbm affinity estimate (log intensity, higher = more binding, comparable within an allelic series)","12.7 upbm affinity estimate (log intensity, higher = more binding, comparable within an allelic series)","13 upbm affinity estimate (log intensity, higher = more binding, comparable within an allelic series)",–,–,–
AGATTATC,"13.2 upbm affinity estimate (log intensity, higher = more binding, comparable within an allelic series)","13.1 upbm affinity estimate (log intensity, higher = more binding, comparable within an allelic series)","12.5 upbm affinity estimate (log intensity, higher = more binding, comparable within an allelic series)","13.2 upbm affinity estimate (log intensity, higher = more binding, comparable within an allelic series)",–,–,–
AACTTTAA,"10.5 upbm affinity estimate (log intensity, higher = more binding, comparable within an allelic series)","10.2 upbm affinity estimate (log intensity, higher = more binding, comparable within an allelic series)",–,–,"9.82 upbm affinity estimate (log intensity, higher = more binding, comparable within an allelic series)","9.35 upbm affinity estimate (log intensity, higher = more binding, comparable within an allelic series)","9.35 upbm affinity estimate (log intensity, higher = more binding, comparable within an allelic series)"
TGGATTAA,"13.4 upbm affinity estimate (log intensity, higher = more binding, comparable within an allelic series)","13.5 upbm affinity estimate (log intensity, higher = more binding, comparable within an allelic series)","13.3 upbm affinity estimate (log intensity, higher = more binding, comparable within an allelic series)","13.2 upbm affinity estimate (log intensity, higher = more binding, comparable within an allelic series)",–,–,–

# Source: article PMC11006913
